# D1 potentiator – Potentiators of Human D1 Dopamine Receptor: qHTS. D(1A) dopamine receptor (Homo sapiens), P21728. HEK293 TREx D1 cells, calcium flux, dopamine EC20 potentiation. potentiation, % at 10 µM. 360,000 compounds, 0.036% hits. AID 504651, 2011; in the data active means potentiation above about 30%; further: 0% is about no effect
# Target sequence (P21728 whole entry, looked up): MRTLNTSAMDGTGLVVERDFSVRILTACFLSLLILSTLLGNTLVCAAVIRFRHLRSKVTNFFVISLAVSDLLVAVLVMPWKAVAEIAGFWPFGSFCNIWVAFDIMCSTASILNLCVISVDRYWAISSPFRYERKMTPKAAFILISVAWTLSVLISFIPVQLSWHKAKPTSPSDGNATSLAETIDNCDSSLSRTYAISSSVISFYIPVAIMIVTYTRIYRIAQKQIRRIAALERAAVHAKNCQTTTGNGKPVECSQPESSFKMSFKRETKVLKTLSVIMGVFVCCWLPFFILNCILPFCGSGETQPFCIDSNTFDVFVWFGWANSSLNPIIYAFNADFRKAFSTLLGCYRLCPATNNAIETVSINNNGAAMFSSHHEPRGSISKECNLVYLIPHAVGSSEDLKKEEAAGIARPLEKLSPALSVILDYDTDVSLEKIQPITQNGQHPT
# TRPV1 potentiator – HTS Assay for Compounds that Act as Potentiators of the Vanilloid Receptor 1 | AID 540277, 2011 | TRPV1-expressing cells, Fluo-8 calcium influx, capsaicin EC20 potentiation | Transient receptor potential cation channel subfamily V member 1 (Homo sapiens), Q8NER1 | potentiation, % at 8.33 µM | 320,000 compounds, 0.02% hits; in the data active means potentiation above about 80%; inconclusive means between about 30% and that limit; further: 0% is about no effect
#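 TRPV1-expressing cells were cultured overnight at 35.5C and loaded with Fluo-8 calcium dye for 40 to 90 min at room temperature. After a 10 s baseline, compound was added and calcium influx was read kinetically for 3 min (ex 480/em 520 nm).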
# D1 antagonist – Antagonist of Human D 1 Dopamine Receptor: qHTS | D(1A) dopamine receptor (Homo sapiens), P21728 | HEK293 TREx D1 cells, calcium flux, dopamine EC80; active compounds read low | activity change, negative = inhibition, % at 10 µM | 360,000 compounds, 3.2% hits; in the data active means activity change below about -30%; further: on the % scale 0 is the no-effect control and ±100 the full control effect
#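 Tetracycline-induced HEK293 Trex D1 cells, force-coupled to calcium, dye-loaded; compounds added and read 180 s, then EC80 dopamine added and calcium flux tracked kinetically another 180 s.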
# TRPV1 ag – HTS Assay for Compounds that Act as Agonists of the Vanilloid Receptor 1; Transient receptor potential cation channel subfamily V member 1 (Homo sapiens), Q8NER1; TRPV1-expressing cells, Fluo-8 calcium influx, agonist mode; activation, % at 8.33 µM; 320,000 compounds, 0.19% hits; in the data active means activation above about 80%; inconclusive means between about 30% and that limit; further: 0% is about no effect
#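 TRPV1-expressing cells were cultured overnight at 35.5C and loaded with Fluo-8 calcium dye for 40 to 90 min at room temperature. After a 10 s baseline, compound was added and calcium influx was read kinetically for 3 min (ex 480/em 520 nm).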
# D1 ag – Allosteric Agonists of the Human D1 Dopamine Receptor: qHTS; D(1A) dopamine receptor (Homo sapiens), P21728; HEK293 T-REx D1 cells, calcium flux, agonist mode; activation, % at 2 µM; 360,000 compounds, 1% hits; AID 504660, 2011; in the data active means activation above about 30%; further: 0% is about no effect
#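 Agonism was scored from calcium flux recorded over 180 s (1 read/s) after pintool compound addition, following a 10-cycle baseline. Cells were inducible force-coupled HEK293 TREx D1, plated overnight at 30 C and loaded with no-wash calcium dye.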
# Starred values were filed as active, the others as inactive; ? = inconclusive; · = no result shown; ! = repeats disagree. Most compounds without a hit are left out; they make up all but 4.2% or so of the library.
SMILES,D1 potentiator,TRPV1 potentiator,D1 antagonist,TRPV1 ag,D1 ag
COc1ccc(NC(=S)NNC(=O)c2ccccc2OC(F)F)cc1,2.2,11.6,-5.2,5.3,2.7
CCOc1ccc2c(c1)c(=O)c(C(=O)c1ccccc1)cn2Cc1ccccc1F,-0.1,·,-13.0,·,1.0
O=[N+]([O-])c1ccc(Nc2ccc3ccccc3c2)nc1,-9.7,-1.6,-34.4*,-0.3,3.4
CC(C)(C)C(=O)N1CCN(c2nc3ccc(Cl)cc3s2)CC1,-3.2,-3.0,-43.3*,?,2.9
Cc1cc(C)cc(NC(=O)C2CCCN(C(=O)c3cnn(-c4ccccc4)c3-n3cccc3)C2)c1 (stereo not given),1.9,·,1.5,·,2.4
CN(C)c1ccc(C(=O)N/N=C/c2ccccn2)cc1,2.3,-14.9,-39.7*,13.2,-0.5
O=c1c2cc(-c3ccccc3)sc2ncn1/N=C/c1ccco1,-5.3,-18.0,-33.0*,-0.6,0.8
COc1ccccc1C(=O)Nc1ccccc1SCc1cc(=O)c2ccccc2[nH]1,4.0,·,2.1,·,2.5
c1coc(-c2ccc3ncnc(NCc4cccs4)c3c2)c1,3.2,·,3.6,·,0.7
Cc1ccc(CN2C(=O)C(CC(C)C)Nc3ncnc(N4CCN(c5ccccn5)CC4)c32)cc1 (stereo not given),-5.2,-15.5,-2.3,81.2*,2.9
O=C(CCS(=O)(=O)c1cccc2nonc12)N1CC(=O)N(CCc2ccccc2)C(=O)C1,-2.5,16.0,-91.2*,1.3,11.1
CCCOc1ccc(C2C(=O)N(C3CCCCCC3)CC(=O)N2CCCOCC)cc1OC (stereo not given),-1.7,·,-14.6,·,-4.7
Cc1nc(Nc2ccccc2)sc1C(=O)c1ccccc1,-1.5,-6.9,-32.6*,?,12.8
CN(C)c1ccc(C(C(=O)NCC2CCCO2)N(C(=O)c2snc(C(N)=O)c2N)c2ccccc2)cc1 (stereo not given),-6.3,10.2,-14.5,2.0,3.4
O=C(CCC(=O)N1CCSc2ccccc21)Nc1cccc(F)c1,-2.5,-0.6,-30.9*,10.6,3.7
COc1cc(/C=C2\SC(=S)N(Nc3ccccc3)C2=O)ccc1O,-4.2,11.2,-2.7,18.9,121.9*
Cc1nn2c(=O)cc(COC(=O)c3ccc(NC(=O)c4ccc(C(C)(C)C)cc4)cc3)nc2s1,3.1,·,-19.6,·,2.7
CC1(c2cccc(Br)c2)NC(=O)N(CC(=O)Nc2ccc(F)cc2)C1=O (stereo not given),-5.5,-1.4,-30.7*,?,6.5
O=C(Nc1ccc2ncccc2c1)c1cccc(Br)c1,3.6,-22.1,5.9,?,-2.4
N#CC(c1ccc(Cl)cc1)c1ccc2c(C(F)(F)F)cc(C(F)(F)F)nc2n1 (stereo not given),31.6*,-0.2,11.1,18.7,4.0
Cc1ccc([C@@H]2C[C@H]3CN(Cc4cccc(Cl)c4)C(=O)[C@]34CCCN24)o1,0.4,-0.2,15.0,-1.3,0.8
CCc1ccccc1NC(=O)Cn1nnc(C(=O)NCc2ccco2)c1N,0.2,·,15.5,·,-0.9
Cc1ccc(-c2onc(C)c2C)cc1S(=O)(=O)Nc1cccc(Cl)c1C,-6.0,·,-39.1*,·,2.4
O=C(NCCCN=C1NS(=O)(=O)c2ccccc21)c1ccc(S(=O)(=O)N2CCCCC2)cc1,-0.6,-6.2,-35.1*,3.9,7.3
O=C(COc1ccccc1)NCC1(N2CCCCC2)CCCCC1,3.2,-5.6,-66.1*,2.3,-1.3
SMILES,D1 potentiator,TRPV1 potentiator,D1 antagonist,TRPV1 ag,D1 ag
O=S(=O)(c1ccccc1)N1CCN(C(=S)NCCCN2CCOCC2)CC1,5.5,-1.2,-46.3*,1.8,0.5
Nc1c2c(nc3ccn(-c4ccccc4)c(=O)c13)CCCCC2,-10.4,-2.5,-35.4*,1.2,0.3
COc1cccc(C(=O)NCCSc2c(-c3ccc(F)cc3)[nH]c3ccccc23)c1OC,1.4,·,2.3,·,-0.2
CCN(CC)C(=O)c1sc(NC(=O)c2c(OC)cccc2OC)c(C#N)c1C,-2.5,2.4,-30.1*,2.7,-0.4
CCN(C(=O)CCc1nc(-c2ccc(C)cc2)no1)c1cc(C)ccc1C,-2.0,·,-21.3,·,16.8
O=C(Nc1cc(C(F)(F)F)ccc1Cl)c1noc2c1CCCCC2,3.8,·,5.2,·,4.3
COc1cc(/C=C2\SC(=S)N(C(Cc3ccccc3)C(=O)O)C2=O)ccc1O (stereo not given),2.8,5.3,-9.0,7.4,47.0*
Cc1ccc(N=C(NOCc2ccc(Cl)cc2Cl)c2nonc2N)c(C)c1,-6.2,2.6,-6.8,15.0,9.1
O=C(CSc1nnnn1-c1ccccc1)CC(=O)Nc1ccc(Cl)cc1,-4.5,-17.7,-33.9*,3.1,6.9
CCC(=O)Oc1c(Sc2ccc(Cl)cc2)c(C)nn1C(C)(C)C,2.3,·,12.3,·,5.2
Cc1cc(C)c2nc(N(Cc3cccnc3)C(=O)c3ccc(S(=O)(=O)N(C)C)cc3)sc2c1,3.8,·,·,·,-0.6
C=CCNc1nc(N)c(C(=C(C#N)C#N)c2ccc(Br)cc2)s1,-13.0,-1.7,-31.5*,-0.6,1.0
O=C(NCc1ccc2c(c1)OCO2)c1nc(S(=O)(=O)Cc2ccccc2F)ncc1Cl,-11.3,-11.4,-49.4*,5.0,3.2
O=C(NCCc1ccc(F)cc1)c1ccc(Cl)c(S(=O)(=O)N2CCOCC2)c1,-8.8,-8.2,-32.6*,?,9.5
O=C1COc2ccc(-c3cc(-c4ccc(Cl)cc4)c4c(n3)-c3ccccc3OC4)cc2N1,-1.9,·,-5.9,·,-0.3
CCN(CC)C(=O)COc1ccc(/C(C)=N/NC(=O)c2ccccc2O)cc1,-4.2,-16.8,-50.8*,23.0,2.0
Cc1nc(-c2ccc(S(=O)(=O)Nc3ccc(C#N)cc3)cc2)co1,-0.8,·,-6.6,·,6.1
c1ccc(-c2noc(CSc3nnnn3-c3ccccc3)n2)cc1,-4.8,·,-42.9*,·,13.4
CCN(CC)C(=O)C1CCCc2c1[nH]c1ccc(Cl)cc21 (stereo not given),4.3,2.1,-11.5,-1.6,-0.4
O=C(CNC(=O)C1CCCCC1)NNC(=O)c1ccc(Cl)cc1Cl,-7.3,1.0,5.0,-2.4,1.3

# Bioassay records (PubChem)
